# Assay results from ChEMBL document CHEMBL1157539, “Thousands of chemical starting points for antimalarial lead identification” (Nature, 2010).
# System: HepG2
# Assay: GSK_TCMDC: Percent inhibition of human HepG2 cell line. Test compounds present at 10uM.
# Type: functional
row,SMILES,Inhibition [%]
1,CCn1c(-c2nonc2N)nc2c(-c3cccc(NC(=O)NCc4ccccc4)c3)ncc(OCCCN)c21.O=C(O)C(F)(F)F,5
2,CC(=O)Nc1ccc(CN2CCc3ccc(NS(=O)(=O)c4ccc(-c5cccc(C(F)(F)F)c5)cc4)cc3CC2)s1,23
3,CCS(=O)(=O)c1ccc(/C(=N/OC)c2ccc[nH]2)cc1,0
4,COc1cccc(-c2nc(Nc3ccncc3)c3ncn(C)c3n2)c1.O=C(O)C(F)(F)F,14
5,Cl.Oc1cccc(Nc2ccnc3cc(-c4nccs4)ccc23)c1,0
6,O=[N+]([O-])c1ccc(-n2nc(-c3cccnc3)n(Cc3ccco3)c2=S)c(Cl)c1,13
7,COc1cc2c(cc1C(F)(F)F)N(C(=O)Nc1ccc(Br)cn1)CC2,16
8,O=C(O)CCSc1ncnc2[nH]cnc12,7
9,CCN1CCN(c2cc(C)c3cc(NC(=O)c4ccc(C(C)(C)C)cc4)ccc3n2)CC1,34
10,COc1ccc(NC(=O)c2ccc(-c3cccc(OCc4ccccc4)c3)cc2)cc1N1CCN(C)CC1,29
11,O=C(Nc1ccc(OC2CCN(CC3CC3)CC2)c(Cl)c1)c1ccc2ncccc2c1.O=C(O)C(F)(F)F,19
12,COc1c(C2CCN(CCCCNC(=O)C=Cc3ccccc3C(F)(F)F)CC2)ccc2c1CCCC2,98
13,COc1ccc(CN2CCN(CC(=O)Nc3cc(Cl)ccc3-n3cncn3)CC2)cc1F,0
14,O=C(NNC(=O)c1ccc(CN2CCC(c3nc4ccccc4[nH]3)CC2)cc1)Nc1ccc(Oc2ccccc2)cc1.O=C(O)C(F)(F)F,0
